Each structure is given as a SMILES string. Out of some 2,400 compounds screened, about 360 (15%) were called active.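 Rule for the calls: active = viability falls under 70% at one or more tested concentrations, taken as toxicity; inactive = viability stays over 70% at every dose.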 Not all results are given here. Results with a measured potency or affinity are listed apart.

A short description of this test: viability loss in HeLa cells – cytotoxicity control for MgcRacGAP inhibitor project, dose response (AID 624300). Particulars: CellTiter-Glo luminescence, 24 h; series mostly up to 100 µM. (In general: In ATP-based viability assays light output follows the ATP content of the culture.)
`O=C(CNC(=O)c1cccnc1)N/N=C/c1ccc(O)cc1O`: the result was inactive.

Turning to `COc1cc(/C=C/C(=O)OCC(=O)c2ccc[nH]2)ccc1O`, the molecule was called inactive.

As for `COCCNCC(=O)Nc1nc(C)cs1`, the molecule was classed as inactive.

For the molecule `Cc1ccc(CNc2ccc(N3CCOCC3)cc2)s1`, the call was inactive.

For the molecule `CN(C1CCCCC1)S(=O)(=O)c1cccc2nsnc12`, the result was inactive.

As to `COc1cc(/C=N/NC(=O)C2CCN(CC(O)COCc3ccccc3)CC2)ccc1O` (configuration not stated), the result was inactive.

For `COc1cc(/C=N/NC(=O)CNC(=O)c2ccco2)ccc1O`, the call was inactive.

With `O=C(/C(=C/c1ccccc1)n1cncn1)c1ccc(Cl)cc1Cl`, the molecule was classed as inactive.

As for `Cc1ccn2c(Nc3ccc4c(c3)OCO4)c(-c3ccc(O)cc3)nc2c1`, the molecule was classed as inactive.

In the case of `COc1cc(-c2nc3cnccn3c2Nc2ccc(C)cc2)ccc1O`, the call was inactive.

On to `CCOc1ccc(N)cc1OC`, for which the molecule was called inactive.

For `Cc1cc(Cl)cc2sc(=S)[nH]c12`, the outcome was inactive.

As for `NC(=S)N/N=C/c1cccc(O)c1O`, the result was inactive.

As to `O=C(CNc1ccc2c(c1)OCO2)N/N=C\c1ccccc1Cl`, the call was inactive.

On to `Cc1ccc(C2CC(=O)N3CN(c4ccc(Br)cc4)CSC3=C2C#N)o1` (configuration not stated), for which the molecule was classed as inactive.

In the case of `OC1CCN(C(=S)Nc2ccc(Nc3ccccc3)cc2)CC1`, the molecule was called inactive.

Turning to `Nc1ccc(N2CCN(c3ccc(Cl)c(Cl)c3)CC2)cc1`, the result was inactive.

As to `CCN(Cc1ccncc1)Cc1ccc(OC)c(OC)c1`, the molecule was called inactive.

As for `COc1ccc(NC2CCCN(C(=O)COc3ccc(Cl)cc3C)C2)cc1OC` (configuration not stated), the outcome was inactive.

For the molecule `COc1ccc(NC(=O)n2ncc3c(C)cccc32)cc1OC`, the result was inactive.

As for `CCCC(=Nc1ccc(N)cc1)C1=C(O)C(C(=O)OC)C(C)(C)CC1=O` (configuration not stated), the outcome was inactive.

With `COc1ccc(N2CCN(C(CNC(=O)CC(C)(C)C)c3ccc4c(c3)OCO4)CC2)cc1` (configuration not stated), the result was inactive.

`COC(=O)NCC(c1ccc2c(c1)OCO2)N1CCN(c2ccc(OC)cc2)CC1` (configuration not stated): the outcome was inactive.

Take `COc1cc2c(cc1N)-c1ccc(N)cc1C2=O`: the result was inactive.

Regarding `COc1cc(/C=C/CN2CCN(Cc3ccc(C)o3)C(CCO)C2)ccc1O` (configuration not stated), the molecule was classed as inactive.

For `COc1ccc(/C=N/NC(=O)c2cc[n+]([O-])cc2)cc1O`, the molecule was classed as inactive.

Consider `Cc1ccc(O)c(C=Nc2ccc3[nH]ncc3c2)c1`, for which the molecule was called inactive.

On to `Nc1ccc2nc(C3CCCCC3)[nH]c2c1`, for which the molecule was called inactive.

In the case of `CCOC(=O)C1Nc2ccc(C(=O)O)cc2C2C=CCC12` (configuration not stated), the call was inactive.

`CCOc1cc(/C=N/N2CCN(Cc3ccccc3)CC2)ccc1O`: the call was inactive.

`Cc1sc2nc(CN3CCOCC3)nc(N3CCOCC3)c2c1C`: the molecule was called inactive.

`O=S(=O)(Nc1ccccc1F)c1cccc(NC(=S)NCCN2CCOCC2)c1`: the outcome was inactive.

For the molecule `CCN(CC)c1ccc(NC(=O)CN(C)Cc2cccs2)cc1`, the outcome was inactive.

Consider `CN(C)S(=O)(=O)c1cc(NC(=O)CNCCN2CCOCC2)ccc1Cl`, for which the result was inactive.

In the case of `O=C1/C(=C\c2ccccc2)CN(C(=O)CCN2CCCCC2)C/C1=C/c1ccccc1`, the molecule was called inactive.

Take `COc1cc(/C=N/NC(=O)c2cc(C)oc2C)ccc1O`: the outcome was inactive.

With `COC(=O)/C(=C/Nc1ccc(O)cc1)[N+](=O)[O-]`, the call was inactive.

With `Nc1ccc2c(c1)Cc1cc(N)c(Cl)cc1-2`, the result was inactive.

For the molecule `COc1cc(C(C)n2nnc3ccccc32)ccc1O` (configuration not stated), the molecule was classed as inactive.

For the molecule `COc1ccccc1OCCCCCCN1CCOCC1`, the molecule was classed as inactive.

With `COCCNC(=S)Nc1cc(OC)c(OC)cc1C#N`, the molecule was classed as inactive.

With `Oc1ccc(-c2csc(Nc3ccccn3)n2)cc1`, the molecule was called inactive.

Consider `Cc1ccnc(Nc2nc(-c3ccc(O)cc3)cs2)c1`, for which the result was inactive.

As to `Cc1nc2ncccn2c1-c1csc(Nc2ccc(O)cc2)n1`, the molecule was called inactive.

As for `NS(=O)(=O)c1ccc(Nc2nc(-c3ccc(O)cc3)cs2)cc1`, the call was inactive.

On to `Cc1cc(O)ccc1Nc1nc(-c2cccs2)cs1`, for which the call was inactive.

Consider `CC(=O)Nc1cccc(-c2csc(NCc3ccccc3)n2)c1`, for which the molecule was called inactive.

Regarding `Cc1cc(NS(=O)(=O)c2ccc(Nc3nc(-c4ccc(O)cc4)cs3)cc2)no1`, the outcome was inactive.

For `CC(C)Oc1ccc(OCCn2c(=S)[nH]c3c(N)ncnc32)cc1`, the outcome was inactive.

Regarding `CSc1ccccc1NC(=O)CN(C)C(C)C(=O)NCc1ccc2c(c1)OCO2` (configuration not stated), the molecule was classed as inactive.

On to `COc1cc(/C=C/C(=O)OCC(=O)Nc2ccc3c(c2)OCO3)ccc1O`, for which the result was inactive.

Consider `Nn1c(=S)[nH]c2sc3c(c2c1=O)CCCC3`, for which the molecule was classed as inactive.

For the molecule `Cc1cc(C)c(OCC(O)CN2CCN(C(=O)c3ccccc3)CC2)c(C)c1` (configuration not stated), the result was inactive.

With `COc1nc(Nc2ccc(O)cc2)nc(OC(C(F)(F)F)C(F)(F)F)n1`, the outcome was inactive.

With `O=C(c1cccc(F)c1)N1CCN(Cc2cccc(Br)c2)CC1`, the molecule was classed as inactive.

Take `OCCN1CCN(C(=S)Nc2cccc(C(F)(F)F)c2)CC1`: the molecule was called inactive.

With `N#CC1=C(S)N(c2ccc(F)cc2)C(c2cccs2)NC1=O` (configuration not stated), the molecule was called inactive.

Regarding `O=C(O)c1ccc(-c2ccc(/C=c3/sc4nc5ccccc5n4c3=O)o2)cc1Cl`, the call was inactive.

On to `O=S(=O)(c1ccc2ccccc2c1)N1CCN(C2CCN(Cc3ccccc3)CC2)CC1`, for which the molecule was classed as inactive.

For the molecule `O=C(CCCCCNC(=O)c1ccccc1)N/N=C/c1ccc(O)cc1O`, the molecule was classed as inactive.

Turning to `O=S(=O)(O)c1cc(Cl)cc(N=Nc2ccc(O)cc2O)c1O`, the outcome was inactive.

With `CCc1cc(-c2n[nH]c(CCC(=O)O)c2-c2nc3ccccc3n2C)c(O)cc1O`, the result was inactive.

With `COc1ccc2c(c1)Sc1ccccc1N2`, the result was inactive.

Take `Cn1cnc2cc(NCc3ccccc3O)ccc21`: the result was inactive.

As for `CCN(CC)c1ccc(N=Cc2ccccc2[N+](=O)[O-])cc1`, the molecule was called inactive.

As to `CC(=O)OCCNc1cc(N2CCN(C)CC2)c2noc3c2c1C(=O)c1ccccc1-3`, the molecule was called inactive.

With `CCOc1cc(/C=N\n2nnnc2N)ccc1O`, the outcome was inactive.

As to `CCOc1cc(/C=N/NC(=O)CCn2nc(C)cc2C)ccc1O`, the outcome was inactive.

For `CCN(CC)c1ccc(NC(=O)COC(=O)Cc2ccsc2)cc1`, the outcome was inactive.

With `Nc1c(/C=C2/C=CC(=O)C(O)=C2)c(=O)nc2sc(CC(=O)N3CCCC3)nn12`, the molecule was classed as inactive.

Consider `CC(=O)Nc1ccc(OC(=O)Cc2ccc(Cl)cc2)cc1`, for which the outcome was inactive.

Consider `OCCCNC(=S)Nc1ccc(Nc2ccccc2)cc1`, for which the molecule was classed as inactive.

As for `COc1cc(OC)c(OC)cc1CN1CCN(C(=O)c2cccc3ccccc23)CC1`, the outcome was inactive.

Take `O=c1cc(-c2ccc(O)c(O)c2)oc2cc(O)c(C3OC(CO)C(O)C(O)C3O)c(O)c12` (configuration not stated): the molecule was called inactive.

As to `Oc1ccc(N2CCN(C(=S)NCCc3ccccc3)CC2)cc1`, the result was inactive.

As to `CC1(C)CNc2cc(N)ccc2S1`, the molecule was called inactive.

Regarding `Nc1n[nH]c(=S)n1/N=C1/C(=O)Nc2ccccc21`, the molecule was called inactive.

On to `CC(C)N1CCN(C(=O)c2cccc(Cl)c2)CC1`, for which the outcome was inactive.

On to `Fc1ccc(CNCc2ccccc2Cl)cc1`, for which the molecule was called inactive.

Consider `Oc1ccc2ccc(Cl)cc2c1`, for which the molecule was classed as inactive.

For the molecule `CCN1CCN(CCCOc2ccc(Cl)cc2Br)CC1`, the call was inactive.

Regarding `C=CCc1cc(Cl)ccc1OCCN(C)C`, the call was inactive.

For `CCn1nc(C)c(Br)c1C(=O)Sc1ccccc1Cl`, the molecule was classed as inactive.

Turning to `Cc1c(NC(=O)CNCc2ccc3c(c2)OCO3)c(=O)n(-c2ccccc2)n1C`, the result was inactive.

Consider `Nc1ccc(N=Nc2ccc(N)cc2)cc1`, for which the call was inactive.

For the molecule `COc1cccc(OC)c1NC(=O)CN1CCN(C)CC1`, the molecule was classed as inactive.

In the case of `COc1ccc(/C=N/NC(=O)c2cnccn2)cc1O`, the result was inactive.

Consider `O=C(CNCc1ccco1)Nc1cccc(S(=O)(=O)N2CCCCC2)c1`, for which the molecule was classed as inactive.

On to `Cc1cn([C@H]2C[C@H](O)[C@@H](CNCC3=Cc4cc(O)ccc4OC3)O2)c(=O)[nH]c1=O`, for which the outcome was inactive.

Regarding `CCN(c1ccccc1)S(=O)(=O)c1ccc(Cl)c(NC(=O)CN(C)C2CCN(C)CC2)c1`, the result was inactive.

On to `CN1CCC(N(C)CC(=O)Nc2ccc3c(c2)OC(F)(F)O3)CC1`, for which the outcome was inactive.

As to `COc1cc(/C=C/C(=O)OCC(=O)N2CCN(C(=O)c3ccco3)CC2)ccc1O`, the outcome was inactive.

`CCn1c(=O)c2c3c(sc2n2c(=S)[nH]nc12)CCC3`: the outcome was inactive.

Consider `CC1(C)OC(C)(C)/C(=C/Nc2ccc(O)cc2)C1=O`, for which the result was inactive.

Consider `O=C(Nc1ccc(O)cc1)c1ccccc1OCc1ccccc1`, for which the result was inactive.

Take `COc1cc(C(=O)N/N=C(\C)c2ccc(NC(=O)Cc3ccccc3)cc2)ccc1O`: the molecule was called inactive.

`c1cc(CN2CCN(C3CCCCCC3)CC2)ccn1`: the molecule was called inactive.

With `O=C1CC(Nc2ccc(N3CCOCC3)cc2)C(=O)N1Cc1ccccc1` (configuration not stated), the molecule was classed as inactive.

Consider `CSc1ccccc1NC(=O)CNCCCN1CCOCC1`, for which the result was inactive.

Consider `COc1cc(CC(=O)OCC(=O)Nc2ccc(N(C)C)cc2)cc(OC)c1OC`, for which the outcome was inactive.

As for `Cc1cc(-c2n[nH]c(=S)n2/N=C/c2cccs2)n[nH]1`, the result was inactive.

Consider `CCCCNCC#CCOc1cc(C)ccc1C(C)C`, for which the molecule was called inactive.

On to `C=CCNCC(O)COc1ccc(C(C)=O)cc1OC` (configuration not stated), for which the call was inactive.

On to `O=C(CNCc1ccco1)Nc1ccc(N2CCCCCC2)cc1`, for which the result was inactive.

For the molecule `Cc1ccccc1OCCN1CCCC1`, the outcome was inactive.

`CC1CN(CCCCOc2ccc(Cl)c3ccccc23)CC(C)O1` (configuration not stated): the call was inactive.

As for `COc1cc(C2NC(=O)C(C#N)=C(S)N2c2ccc(C)cc2)ccc1OC(C)C` (configuration not stated), the molecule was classed as inactive.

For `Nc1ccc2ccc(O)cc2c1`, the molecule was classed as inactive.

In the case of `CCOc1cc(/C=C(\C#N)C(=O)NCc2cccnc2)ccc1O`, the molecule was called inactive.

Turning to `CCOc1cc(/C=C(\C#N)C(=O)NCC2CCCO2)ccc1O` (configuration not stated), the call was inactive.

Regarding `O=C(CCC1CCCC1)N1CCN(C2CCCC2)CC1`, the call was inactive.

Consider `CC(C)(C)c1cc(C(=O)N/N=C/c2ccc(O)cc2)n(-c2ccccc2)n1`, for which the molecule was called inactive.

Consider `Cc1cccc2sc(NNC(=O)c3cc(=O)c4ccccc4o3)nc12`, for which the molecule was classed as inactive.

For `COc1ccc(NC(=S)NCC2CCN(c3ccc(OC)cc3)C2)cc1` (configuration not stated), the call was inactive.

On to `C=CCc1cc(Cl)ccc1OCCn1ccnc1`, for which the call was inactive.

Consider `CCOc1cc(/C=N/NC(=O)CN2CCCCC2)ccc1O`, for which the molecule was called inactive.

In the case of `O=C1CSC(=Nc2ccc(O)cc2)N1c1ccc(O)cc1`, the result was inactive.

As for `COc1ccc(NC2CCCN(C(=O)c3cc(C)nc4cc(F)ccc34)C2)cc1` (configuration not stated), the call was inactive.

With `Cc1c(N=Nc2ccc(N(C)C)cc2)c(=O)n(-c2ccccc2)n1C`, the call was inactive.

As to `CN(C)c1ccc(N=c2sc3ccccc3n2C)cc1`, the result was inactive.

On to `O=C(N/N=C/c1ccc(O)cc1)c1cc[n+](Cc2ccccc2)cc1`, for which the molecule was classed as inactive.

In the case of `O=C(N/N=C/c1ccc(N2CCOCC2)s1)c1ccc(O)cc1`, the call was inactive.
